# Laboratory results as given in PubChem BioAssay (Tox21).
# Results filed as inconclusive are left out. Where a call stands in place of a potency, no number is given. Calls of active or inactive are those of the source. Calls follow the shape of the dose curve; as a rule, active = well fitted activation curve with a large enough effect in the repeat runs; inconclusive = weak or mixed curves, or effect the other way; inactive = no such curve, though single readings can be large or run the other way.
# Assay: qHTS assay to identify small molecule agonists of the estrogen related receptor signaling pathway with the pleiotropic PPARgamma coactivator (PGC) from Tox21 10K library (AID 1224842); also: nearly all actives have a fitted effect of over 15% in size
# Settings: PGC/ERR reporter cell line, luciferase ONE-Glo, 18 h; series mostly up to 92.4 µM
# Source text: National Center for Advancing Translational Sciences [NCATS] NIH Chemical Genomics Center [NCGC] U.S. Environmental Protection Agency [EPA] National Institutes of Environmental Health Sciences [NIEHS] National Toxicology Program [NTP] Assay overview: Estrogen related receptors (ERRs), the first orphan nuclear receptors discovered, play an important role in the control of cellular energy metabolism. ERRs are required for high-energy production in response to the environmental challenges. The pleiotropic PPARgamma coactivator (PGC) is a major partner of ERR and a key regulator in energy homeostasis. Together they have been implicated in the etiology of metabolic disorders such as Type 2 diabetes and metabolic syndrome. ERR-alpha was also identified as an adverse marker for breast cancer progression; ERR-alpha-positive tumors have a poor prognosis. To screen and to identify environmental compounds that perturb the PGC/ERR signaling pathways could provide valuable information for potential therapeutic or preventive measures in the treatment of metabolic disease. For identifying PGC/ERR agonists, PGC/ERR cell line (provided by NTP) has been used to screen Tox21 10K library.
# Assay Protocol Summary: The PGC/ERR cells were dispensed at 2,000 cells/5 ul/well in 1536-well white plates using a Multidrop dispenser. After the assay plates were incubated at a 37 C/5% CO2 incubator for 6 hours, 23 nL of compounds dissolved in DMSO, positive and negative controls or DMSO only was transferred to the assay plate by a pin tool. The plates were incubated at 37 C for 18 hours. 4 ul/well of One-Glo reagent was added into the assay plates using a Flying Reagent Dispenser. After 30-minute incubation at room temperature, the luminescence intensity in the plates was measured using a ViewLux plate reader.
# Potency is read from the fitted curve at half-maximal effect.
row,SMILES,Potency
1,O=C(Nc1ccc2c(O)c(N=Nc3ccc(N=Nc4ccc(S(=O)(=O)O)cc4)cc3)c(S(=O)(=O)O)cc2c1)c1ccccc1,inactive
2,O=C(O)c1cc(O)c2ccccc2c1O,inactive
3,CCCCCc1ccc(Cl)cc1,inactive
4,C#C[C@]1(OC(C)=O)CC[C@H]2[C@@H]3CCC4=C/C(=N/O)CC[C@@H]4[C@H]3CC[C@@]21CC,inactive
5,C=C(C)C(=O)OCCCCCCCCCC,inactive
6,COC(=O)c1ccccc1C,inactive
7,S=c1nccc[nH]1,inactive
8,CC1(C)CCC[C@]2(C)[C@H]3CCO[C@]3(C)CC[C@@H]12,inactive
9,CC1(C)[C@@H](O)CC[C@]2(C)[C@H]3C(=O)C=C4[C@@H]5C[C@@](C)(C(=O)O)CC[C@]5(C)CC[C@@]4(C)[C@]3(C)CC[C@@H]12,inactive
10,CC(C)OC(=O)C(O)(CC(=O)O)CC(=O)O,inactive
11,CN1CCN2c3ccccc3Cc3ccccc3C2C1 (stereo not given),inactive
12,CCCCCCCCCCCCOCCOCCOCCOCCOCCOCCOCCOCCOCCO,inactive
13,Cc1cccc(C)c1NC(=O)c1ccc(N)cc1,inactive
14,CN(C)[C@@H](CCOc1cccc2ccccc12)c1ccccc1,inactive
15,CC[N+](CC)(CC)CCOc1ccc(/C=C/c2ccccc2)cc1,inactive
16,Clc1ccnc(Cl)n1,inactive
17,C=CC(=O)Nc1cc2c(Nc3ccc(F)c(Cl)c3)ncnc2cc1OCCCN1CCOCC1,3.76 µM (active)
18,CC(C)(c1cc(Br)c(OCC(Br)CBr)c(Br)c1)c1cc(Br)c(OCC(Br)CBr)c(Br)c1 (stereo not given),inactive
19,Cc1cc(C(C)(C)C)c(O)c(C)c1Cn1c(=O)n(Cc2c(C)cc(C(C)(C)C)c(O)c2C)c(=O)n(Cc2c(C)cc(C(C)(C)C)c(O)c2C)c1=O,inactive
20,CCCCCCOC(=O)C(C)CC (stereo not given),inactive

row,SMILES,Potency
1,Cc1ccc(C(=O)O)cc1,inactive
2,COC(=O)c1ccccc1OC,inactive
3,CCOC(=O)NNc1ccc(N(CC)CC(C)O)nn1 (stereo not given),inactive
4,C[Si](Cl)(c1ccccc1)c1ccccc1,inactive
5,Cc1cc(-n2nc3ccc(Cl)cc3n2)c(O)c(C(C)(C)C)c1,inactive
6,Clc1sc(Cl)c(Cl)c1Cl,inactive
7,COc1cc(S(=O)(=O)O)c(C)cc1N=Nc1c(O)ccc2cc(S(=O)(=O)O)ccc12,inactive
8,O=S(=O)(O)c1ccc(Nc2nc(Nc3ccc(/C=C/c4ccc(Nc5nc(Nc6ccc(S(=O)(=O)O)cc6)nc(N(CCO)CCO)n5)cc4S(=O)(=O)O)c(S(=O)(=O)O)c3)nc(N(CCO)CCO)n2)cc1,inactive
9,Nc1nc(-c2ccccc2)cs1,inactive
10,O=C(O)c1cc(=O)c2ccccc2o1,inactive
11,O=C1CCc2ccc(OCCCCN3CCN(c4cccc(Cl)c4Cl)CC3)cc2N1,inactive
12,Cc1cc(C(C)(C)C)cc(C)c1CC1=NCCN1,inactive
13,Cc1ccc(O)c(O)c1,13.3 µM (active)
14,C#CC1(O)CC[C@H]2[C@@H]3CCC4=CCCC[C@@H]4[C@H]3CC[C@@]21C (stereo not given in full),inactive
15,OC1CCC(C2CCCCC2)CC1 (stereo not given),inactive
16,COc1ccc2cc1Oc1ccc(cc1)C[C@H]1c3c(cc4c(c3Oc3cc5c(cc3OC)CCN(C)[C@@H]5C2)OCO4)CCN1C,inactive
17,CCCc1ccc(OCC(=O)N2CCN(C(=O)COc3ccc(CCC)cc3OC)CC2)c(OC)c1,inactive
18,Cc1cc(=O)oc2cc(O)cc(O)c12,inactive
19,CCCCCCCCCCCCCCCC[N+](C)(C)CC,inactive
20,CCC(COC(=O)CCS)(COC(=O)CCS)COC(=O)CCS,inactive
